HCMV antiviral: qHTS Assay for inhibitors of the human cytomegalovirus (HCMV); HFF cells, HCMV-luciferase reporter, 72 h; hits give low values; 410,000 tested, 4.5% active; activity change, negative = inhibition, % at 57.5 µM; AID 1259415, 2018; in the data active = activity change below about -60%; inconclusive = no clear call, values can overlap the other calls; inactive = above about -39%
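Luciferase read-out from HCMV-luciferase-infected HFFs (MOI 1 PFU/cell) 72 h post infection at 37C; compounds added after 16 h cell attachment; activity normalized between buffer-only basal and Salinomycin (10uM) inhibitor controls.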
Marburg entry inh: qHTS for inhibitors of binding or entry into cells for Marburg Virus | AID 540276, 2011 | Marburg virus pseudotyped entry inhibition, cell reporter | Potency, µM (highest dose often 37.8 µM), without a hit: at the top dose activity change, negative = inhibition, usual class: inhibitors | 300,000 tested, 1.8% active; calls by dose curve; tested in HEK293 cells; note: potency is the fitted concentration of half-maximal effect
LASV entry inh: qHTS for Inhibitors of binding or entry into cells for Lassa Virus; 300,000 tested, 1.2% active; Potency, µM (series often up to 37.9 µM), for the others: at the highest dose activity change, negative = inhibition, usual class: inhibitors; Lassa virus pseudotype entry inhibition, cell reporter; calls by dose curve; tested in HEK293 cells; note: potency is the fitted concentration of half-maximal effect; nearly all actives have a fitted effect of over 50% in size
Vaccinia mCherry: qHTS for Stage-Specific Inhibitors of Vaccinia Orthopoxvirus: mCherry Reporter Primary qHTS. Vaccinia virus mCherry reporter infection, fluorescence. Potency, µM (doses to about 36.5 µM), for the others: top-dose activity change, negative = inhibition, actives largely listed as inhibitors. AID 720579, 2013. 310,000 tested, 0.63% active; calls by dose curve; tested in A549 cells; note: potency is the fitted concentration of half-maximal effect; nearly all actives have a fitted effect of over 35% in size
Vaccinia Venus: qHTS for Stage-Specific Inhibitors of Vaccinia Orthopoxvirus: Venus Reporter Primary qHTS. Vaccinia virus Venus reporter expression, fluorescence. Potency, µM (top dose mostly 36.5 µM), without a hit: at the top dose activity change, negative = inhibition, hits mostly inhibitors. 330,000 tested, 0.46% active. AID 720580, 2013; calls by dose curve; tested in A549 cells; note: potency is the fitted concentration of half-maximal effect; nearly all actives have a fitted effect of over 30% in size
HCV inh: qHTS Assay for Inhibitors of Hepatitis C Virus (HCV); Huh7.5.1 HCVcc-Cre infection, luciferase reporter, 44 h; Potency, µM (series often up to 41.8 µM), without a hit: top-dose activity change, negative = inhibition, usual class: inhibitors; 340,000 tested, 3.4% active; AID 651820, 2012; active = well fitted inhibition curve with a large enough effect; inconclusive = small, poorly fitted or top-dose-only effect, or another doubt; inactive = no such curve, though single readings can be large or run the other way; note: potency is the fitted concentration of half-maximal effect
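Infectious HCVcc-Cre (~0.5 moi) was added to cells just after compound, with cells seeded 4 h earlier at 1,000 per well. Luciferase activity after 44 h culture reported infection; substrate was incubated 15 min at room temperature before reading.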
Starred values were filed as active, the others as inactive; i = inactive; ? = inconclusive; nt = not tested or not shown; [ ] = remark or other dose. Shown are actives, neighbours in structure and some others; about 7.8% of the full set was active somewhere. % is set by controls: 0 for no effect and ±100 for the full control effect.

SMILES | HCMV antiviral | Marburg entry inh | LASV entry inh | Vaccinia mCherry | Vaccinia Venus | HCV inh
CCN(CC)CCNc1ccc(C)c2sc3ccc(O)cc3c(=O)c12 | -96.9* | 2.24µM* | ? | ? | ? | ?
CC(C)C[C@H]1CNC(=S)N1CC1CCCN1C[C@H](CC(C)C)N1C[C@H](Cc2ccc(O)cc2)N(CC2CCCCC2)C1=S (some centres undefined) | -98.4* | nt | nt | ? | ? | 10µM*
Cc1c(C(=O)Nc2ccc(F)c(Cl)c2)oc2ccc(S(=O)(=O)N(C)C3CCCCC3)cc12 | 12.2 | nt | 12.1%[46.1 µM] | -18.3% | -15.4% | nt
O=C(C1=C[C@H](c2ccccc2)C[C@H](OCc2ccc(CO)cc2)O1)N1CCN(Cc2ccccc2)CC1 | ? | nt | nt | -5.9% | -29.5% | -9.8%
O=C(NC1CC1)[C@@H]1C[C@@H](Sc2nc3ccccc3[nH]2)CN1CC1CCCCC1 | nt | nt | nt | -23.7% | -14.7% | nt
COc1ccccc1-n1c(SCC(=O)c2ccc(O)cc2O)nc2cc([N+](=O)[O-])ccc21 | 134.4 | 2.24µM* | 4.5% | ? | ? | 12.6%
CCC1CN(C(=O)Nc2cccc(OC)c2)c2ccccc2O1 (centres undefined) | -1.5 | nt | ? | -6.3% | -7.1% | nt
Cc1ccccc1NC(=O)C(=Cc1ccc(C(=O)O)cc1)C(=O)Nc1ccccc1C | -98.7* | ? | ? | ? | ? | ?
Cc1nc2ccccc2c2c1CC(C(C)(Cl)Br)O2 (centres undefined) | -92.5* | nt | nt | nt | nt | 3.16µM*
N#CCC(=O)N/N=C/c1c(-c2ccccc2)n(-c2ccccc2)c2ccccc12 | 5.0 | ? | ? | i | -1.0% | 14.1µM*
CC(C)C[C@H]1CNC(=S)N1CC1CCCN1C[C@H](Cc1ccc(O)cc1)N1C[C@H](Cc2ccccc2)N(CC2CCCCCC2)C1=S (some centres undefined) | -19.7 | nt | nt | ? | -27.7% | 7.94µM*
CCN(Cc1cc(=O)oc2cc(C)ccc12)c1ccccc1 | 4.1 | nt | nt | nt | nt | 22.4µM*
CCOc1ccccc1CNC(=O)CSc1n[nH]c(-c2ccccc2Cl)n1 | -13.8 | nt | -24.9%[46.1 µM] | -20.4% | -14.8% | nt
CCOc1ccc(-c2cnc(NCc3cccc4ccccc34)n2CCOC)cc1 | 24.6 | ? | ? | ? | ? | 10µM*
CC1CCCC(C)N1CC(O)COC1CCC(C(C)(C)C)CC1 (centres undefined) | 0.0 | nt | nt | nt | nt | 12.6µM*
COc1ccc(NC(=O)c2oc3ccc(S(=O)(=O)N4CCCCC4)cc3c2C)cc1 | -34.2 | nt | ? | -18.9% | -19.4% | nt
CCCN1CCN(c2nnc(-n3cccc3C(=O)Nc3cc(Cl)ccc3C)s2)CC1 | 0.0 | nt | 4.6%[46.1 µM] | -19.6% | -12.5% | nt
CCOC(=O)N1CC(C)N(CC(O)CN2CCOCC2)CC1C (centres undefined) | -88.2* | 4.3%[46.1 µM] | 7.2%[46.1 µM] | -13.5% | -1.3% | 4.0%
O=C(C1=C[C@@H](c2ccccc2)C[C@@H](OCc2ccc(CO)cc2)O1)N1CCN(Cc2ccc3c(c2)OCO3)CC1 | -1.5 | nt | nt | -22.0% | ? | 11.2µM*
COc1ccc(/C=N/N2CCN(Cc3ccccc3)CC2)cc1 | 3.4 | nt | nt | nt | nt | -16.0%
O=C(N/N=C(\Cc1ncc[nH]1)c1ccccc1)c1ccncc1 | -91.3* | ? | ? | 10µM* | ? | ?
CC(C)(C)C1CCC(OCC(O)CN2CCN(Cc3ccccc3)CC2)CC1 (centres undefined) | 0.1 | nt | nt | nt | nt | 31.6µM*
COc1ccc(C(=O)Nc2nc3ccccc3[nH]2)cc1OC | 118.5 | -19.8% | 12.4% | nt | nt | -15.6%
O=C(O)CCCCCNS(=O)(=O)c1cccc2c1C(=O)c1ccccc1C2=O | -8.5 | ? | 0.6% | 4.47µM* | 5.01µM* | -15.9%
CS(=O)(=O)Nc1c(O)ccc2c1CCCC2C1=NCCN1 (centres undefined) | nt | nt | nt | -22.0% | -12.2% | nt
SMILES | HCMV antiviral | Marburg entry inh | LASV entry inh | Vaccinia mCherry | Vaccinia Venus | HCV inh
COc1ccc(CCNC(=O)c2csc3c2CCCC3)cc1OC | -33.9 | ? | -8.2%[46.1 µM] | -9.6% | -12.1% | -20.6%
CC(C)(C)c1ccc(C(=O)Nc2cccnc2)cc1 | 3.8 | nt | nt | nt | nt | 2.6%
Fc1cccc(CN(C2=NCCN2)c2c(Cl)cccc2Cl)c1 | -63.0* | nt | nt | -9.6% | -20.9% | ?
Cc1ccc(CNC(=O)CN(C(=O)C2(C)CC(=O)N=C3C=CC=CN32)c2cc(C)ccc2C)cc1 (centres undefined) | 37.7 | -6.0%[46.1 µM] | -11.5% | -11.3% | -10.2% | 1.4%
COc1ccc(CC(=O)Nc2sc3c(c2C(=O)Nc2ccccc2)CCCCC3)cc1 | ? | nt | -7.8%[46.1 µM] | -24.3%[7.34 µM] | -16.9%[7.34 µM] | nt
COc1ccc(Sc2ccc(NC(=O)c3ccccc3Cl)cc2C#N)cc1 | -26.1 | ? | ? | nt | -28.9% | 11.2µM*
Cc1ccc(N2CCN(C(=O)c3cnc(N4CCCCC4)c4ccccc34)CC2)c(C)c1 | 2.8 | nt | ? | -18.4% | -22.6% | nt
Cc1nc2ccc(NS(=O)(=O)c3ccc(C)c(C)c3)cc2s1 | -88.4* | ? | -12.5% | -8.2% | ? | ?
O=C(NCC1CCS(=O)(=O)C1)Oc1ccccc1 (centres undefined) | -95.4* | -1.0% | 15.6% | nt | nt | 0.6%
CN(Cc1ccccc1)c1ncc(C=O)s1 | -63.4* | ? | -20.6%[46.1 µM] | i | -19.4% | 9.9%
COc1ccc(Cl)cc1NC(=O)NC(C)c1ccncc1 (centres undefined) | 1.2 | -2.2% | 3.7% | nt | nt | 7.08µM*
CC(=O)c1ccc(NC(=O)Cn2c(=O)n(Cc3ccco3)c(=O)c3sc4ccccc4c32)cc1 | ? | -18.7%[46.1 µM] | 7.2%[46.1 µM] | -4.8% | -6.7% | nt
O=c1[nH]c2ccccc2n1C1CCN(C(c2cc3ccccc3o2)c2nnnn2Cc2ccccc2)CC1 (centres undefined) | -101.2* | nt | nt | ? | ? | nt
OC1(c2ccccc2)CN(c2ccccc2)C2=[N+]1CCS2 (centres undefined) | -62.2* | -18.2% | -5.3% | -3.9% | -11.7% | ?
CCOc1ccc(C(=O)Nc2nc3ccccc3[nH]2)cc1OCC | -63.0* | 11.2µM* | nt | ? | -28.7% | ?
Cc1cc(C)nc(Nc2cccc(Cl)c2)n1 | -16.5 | nt | nt | nt | nt | 1.1%
Cc1sc2nc(CN(C(=O)c3cccs3)C3CCCC3)[nH]c(=O)c2c1C | -33.6 | ? | -7.4% | ? | ? | ?
